Test results reported in PubChem BioAssay (NCI).
The panel holds about 83,000 compounds, 20% with a hit somewhere; the sample as a whole holds those more often.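 Single-concentration screen, 48 h exposure, 96-well plates. Endpoint: percent growth. Below 10 = active.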 The source made the active and inactive calls.

Tests used:
Assay in all cases: NCI-60 one-dose screen, 48 h (100 = growth as untreated, 0 = no growth, -100 = all killed)
Settings in all cases: 10 µM unless noted
HCT-15 colon = system: HCT-15 colon
HT29 colon = system: HT29 colon
SNB-75 CNS = system: SNB-75 CNS
SNB-19 CNS = system: SNB-19 CNS
U251 CNS = system: U251 CNS
PC-3 prostate = system: PC-3 prostate
UACC-62 melanoma = system: UACC-62 melanoma
LOX IMVI melanoma = system: LOX IMVI melanoma
SK-MEL-28 melanoma = system: SK-MEL-28 melanoma
SK-MEL-2 melanoma = system: SK-MEL-2 melanoma
EKVX NSCLC = system: EKVX NSCLC
UO-31 renal = system: UO-31 renal
TK-10 renal = system: TK-10 renal
ACHN renal = system: ACHN renal
CAKI-1 renal = system: CAKI-1 renal
A498 renal = system: A498 renal
CCRF-CEM leukemia = system: CCRF-CEM leukemia
MOLT-4 leukemia = system: MOLT-4 leukemia
SN12C renal = system: SN12C renal

Row | SMILES | growth (HCT-15 colon) | growth (HT29 colon) | growth (SNB-75 CNS) | growth (SNB-19 CNS) | growth (U251 CNS) | growth (PC-3 prostate) | growth (UACC-62 melanoma) | growth (LOX IMVI melanoma) | growth (SK-MEL-28 melanoma) | growth (SK-MEL-2 melanoma) | growth (EKVX NSCLC) | growth (UO-31 renal) | growth (TK-10 renal) | growth (ACHN renal) | growth (CAKI-1 renal) | growth (A498 renal) | growth (CCRF-CEM leukemia) | growth (MOLT-4 leukemia) | growth (SN12C renal)
1 | O=C1NC(=C(Cl)Cl)/C(=N/S(=O)(=O)N2CCCCC2)N1 | -79% (active) | -75.8% (active) | 93.5% (inactive) | 60.9% (inactive) | -45.1% (active) | 28.5% (inactive) | 46.6% (inactive) | -56.6% (active) | -32.7% (active) | 40.7% (inactive) | -23.9% (active) | 39.7% (inactive) | 13.9% (inactive) | 26.8% (inactive) | 46% (inactive) | 132% (inactive) | -63.3% (active) | -48.7% (active) | 
2 | COc1ccc2cc(-c3cnc4nonc4n3)ccc2c1 | 22.7% (inactive) | 13.4% (inactive) | 15.8% (inactive) | 37.7% (inactive) | 16.9% (inactive) | 25.5% (inactive) | 2.86% (active) | 25.5% (inactive) | 86.3% (inactive) | 52.7% (inactive) | 16.1% (inactive) | 37.7% (inactive) | 54.5% (inactive) | 50.8% (inactive) | 29.7% (inactive) | 60.8% (inactive) | 8.1% (active) |  | 38.7% (inactive)
3 | CN(C)c1ccc(-c2cc(-c3ccc(Nc4nc(Nc5ccc(Cl)cc5)nc(Nc5ccc(Cl)cc5)n4)cc3)nc(N)c2C#N)cc1 | 75.9% (inactive) | 80.3% (inactive) | 83.8% (inactive) | 97.8% (inactive) | 63.3% (inactive) | 57.7% (inactive) | 91% (inactive) | 72.7% (inactive) | 88.7% (inactive) | 68.5% (inactive) | 79.8% (inactive) | 67.5% (inactive) | 104% (inactive) | 82.4% (inactive) | 82.3% (inactive) | 92.5% (inactive) | 46.9% (inactive) | 45% (inactive) | 113% (inactive)
4 | Nc1ccc([N+](=O)[O-])cc1N=C/C=C/c1ccccc1 | 42.9% (inactive) | 28.6% (inactive) | 86.6% (inactive) | 72.2% (inactive) | 56.9% (inactive) | 72.4% (inactive) | 63.2% (inactive) | 49% (inactive) | 94.8% (inactive) | 43.5% (inactive) | 97.5% (inactive) | 43.3% (inactive) | 79.8% (inactive) | 81.7% (inactive) | 73.1% (inactive) | 79.3% (inactive) | 18.3% (inactive) | 14.8% (inactive) | 50.6% (inactive)
5 | Cn1cc(/C=C2/C(=O)Nc3ccccc32)c2ccccc21 | 72.9% (inactive) | 95.4% (inactive) | 99.3% (inactive) | 102% (inactive) | 78.3% (inactive) | 90.2% (inactive) | 107% (inactive) | 92.1% (inactive) | 101% (inactive) | 101% (inactive) | 78.2% (inactive) | 57.9% (inactive) | 119% (inactive) |  | 64.8% (inactive) | 118% (inactive) | 90% (inactive) | 82.4% (inactive) | 85.7% (inactive)
